40 compounds from PubChem BioAssay (Tox21) can be followed below.

Each structure is given as a SMILES string. Inconclusive results are not listed. Values without a mark were called inactive. The source made the active and inactive calls. Calls come from the whole dose curve; as a rule, active = well fitted cell-killing curve with a large enough effect in the repeat runs; inconclusive = weak or mixed curves, or effect the other way; inactive = flat fitted curve, though single readings scatter.
% is set by controls: 0 for no effect and ±100 for the full control effect; potency is the fitted concentration of half-maximal effect.

The nature of the assay: cAMP Responsive Elements (CRE) small molecule agonists, cell-based qHTS assay: qHTS cell viability counter screen (AID 2060914). Note: nearly all actives have a fitted effect of over 50% in size. The settings on record: CRE-bla HEK293T viability, CellTiter-Glo luminescence, 5 h; series mostly up to 92.4 µM; activity change, negative = cytotoxicity: at the top concentration. In short, it runs like this: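 Cells are seeded and incubated 18 h, treated with compounds in DMSO for 3 h, read for the bla reporter, then given CellTiter-Glo; luminescence is measured after 30 min at room temperature.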
For the compound `O=C(O)CCC(=O)OC[C@@H](NC(=O)C(Cl)Cl)[C@H](O)c1ccc([N+](=O)[O-])cc1`, the “activity change, negative = cytotoxicity” value is 8.53% [at 42.5 µM].

As to `COP(=O)(OC)OC(c1ccc(Cl)cc1)P(=O)(OC)OC` (stereo not given), the “activity change, negative = cytotoxicity” value is 1.73% [at 42.5 µM].

With `O=C1CCCCCN1`, the Potency entry is “inactive”.

For the compound `CN1CC[C@H](c2c(O)cc(O)c3c(=O)cc(-c4ccccc4Cl)oc23)[C@H](O)C1`, the “activity change, negative = cytotoxicity” value was 19.4% [at 42.5 µM].

In the case of `N#CCCOCCC#N`, the “activity change, negative = cytotoxicity” value was -16.8%.

`Cc1ccccn1`: the “activity change, negative = cytotoxicity” value is -13.6%.

In the case of `CCCCCC1=CCCC1=O`, the Potency result was “inactive”.

Regarding `CCCCCCc1ccc(N)cc1`, the “activity change, negative = cytotoxicity” value is -12.4%.

Consider `CN(C)C(=O)Nc1ccccc1`, for which the “activity change, negative = cytotoxicity” value was -0.999%.

On to `CC(=O)O[C@@]12CO[C@@H]1C[C@H](O)[C@@]1(C)C(=O)[C@H](O)C3=C(C)[C@@H](OC(=O)[C@H](O)[C@@H](NC(=O)OC(C)(C)C)c4ccccc4)C[C@@](O)([C@@H](OC(=O)c4ccccc4)[C@H]21)C3(C)C`, for which the “activity change, negative = cytotoxicity” value was 4.31% [at 42.5 µM].

As to `O=C(Nc1ccc([N+](=O)[O-])cc1)Nc1ccc([N+](=O)[O-])cc1`, the “activity change, negative = cytotoxicity” value is 4.2% [at 42.5 µM].

On to `C=CC(=O)NC(C)(C)C`, for which the “activity change, negative = cytotoxicity” value was 0.0617%.

With `C/C=C/C(=O)Oc1c(CCCCCC(C)C)cc([N+](=O)[O-])cc1[N+](=O)[O-]`, the “activity change, negative = cytotoxicity” value was -34.5%.

Take `O=c1cc(-c2ccccc2)oc2cc(O)cc(O)c12`: the “activity change, negative = cytotoxicity” value is 10.8%.

As to `CC1(C)C(=O)N(Br)C(=O)N1Cl`, the “activity change, negative = cytotoxicity” value is 0.19%.

As for `c1cc[nH]c1`, the “activity change, negative = cytotoxicity” value was 14.6%.

On to `C/C(=N\O)[C@@H](C)NCC(C)(C)CN[C@H](C)/C(C)=N/O`, for which the “activity change, negative = cytotoxicity” value was -1.23% [at 42.5 µM].

In the case of `CCCCCCC(CCCCCCCCCCC(=O)OCC(COC(C)=O)OC(C)=O)OC(C)=O` (stereo not given), the “activity change, negative = cytotoxicity” value is 6.95% [at 42.5 µM].

For `O=S(O)CO`, the “activity change, negative = cytotoxicity” value was 16.2%.

For `O=C(O)/C=C/c1ccccc1`, the “activity change, negative = cytotoxicity” value is -6.5%.

Turning to `O=C(O)c1ccc(O)c(O)c1`, the “activity change, negative = cytotoxicity” value was 1.18%.

In the case of `CCCCCC#CC(=O)OC`, the “activity change, negative = cytotoxicity” value is 1.44%.

`CCC(=O)C1CC(C(C)C)CC=C1C` (stereo not given): the “activity change, negative = cytotoxicity” value is 1.74%.

`CN1CN(C)CN(C)C1`: the “activity change, negative = cytotoxicity” value is -0.133%.

For the compound `NNC(=O)CP(=O)(c1ccccc1)c1ccccc1`, the “activity change, negative = cytotoxicity” value was 10% [at 42.5 µM].

For the compound `COCCOCCOC`, the Potency result was “inactive”.

Turning to `Cc1cc2c(C(C)C)c(O)c(O)c(C=O)c2c(O)c1-c1c(C)cc2c(C(C)C)c(O)c(O)c(C=O)c2c1O`, the Potency was 26.6 µM (active).

On to `CCN(CC)CCCC(C)Nc1c2ccc(Cl)cc2nc2ccc(OC)cc12` (stereo not given), for which the “activity change, negative = cytotoxicity” value was 6.25% [at 42.5 µM].

On to `O=C1Nc2cc(Cl)ccc2Oc2ccccc21`, for which the “activity change, negative = cytotoxicity” value is -0.0525% [at 42.5 µM].

In the case of `O=C(Cn1ccnc1[N+](=O)[O-])NCCO`, the “activity change, negative = cytotoxicity” value was -0.225% [at 42.5 µM].

`CCCC/C=C\CCCCCCCCCC=O`: the “activity change, negative = cytotoxicity” value was 4.08%.

In the case of `CCOC(=O)CC#N`, the “activity change, negative = cytotoxicity” value is -9.88%.

As to `CC(N)CCCC(C)(C)O` (stereo not given), the “activity change, negative = cytotoxicity” value is -1.28% [at 42.5 µM].

Consider `CC(C)c1nnc2ccc(-c3ocnc3-c3cc(F)ccc3F)cn12`, for which the “activity change, negative = cytotoxicity” value was -9.54%.

`Nc1cc([N+](=O)[O-])ccc1O`: the Potency entry was “inactive”.

Take `COc1ccc(C)cc1N`: the Potency result was “inactive”.

For the compound `CCCCOC(=O)CC#N`, the “activity change, negative = cytotoxicity” value is 2.52%.

In the case of `c1cnc(N2CCN(Cc3ccc4c(c3)OCO4)CC2)nc1`, the “activity change, negative = cytotoxicity” value is 5.45% [at 42.5 µM].

In the case of `NC(=O)n1c(O)c(C(=O)c2cccs2)c2cc(Cl)ccc21`, the “activity change, negative = cytotoxicity” value is -6.91% [at 42.5 µM].

Take `CCCSSCCC`: the “activity change, negative = cytotoxicity” value was 3.57%.
